Screening data from PubChem BioAssay.
The entries come from a sample that favours hits as a whole.
Dicer processing = inhibitors of human Dicer processing of pre-microRNA; Q9UPY3; cat-ELCCA pre-miR-21 Dicer processing, chemiluminescence; hits give high values; z-score at 25 µM; actives 6% (n = 47,000); in the data active means z-score above about 3, passing the limit was not always enough;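 further: plate controls were vehicle for no effect and no enzyme for full effect; higher signal means more uncleaved substrate so more Dicer inhibition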
Target sequence (Q9UPY3 whole entry, looked up): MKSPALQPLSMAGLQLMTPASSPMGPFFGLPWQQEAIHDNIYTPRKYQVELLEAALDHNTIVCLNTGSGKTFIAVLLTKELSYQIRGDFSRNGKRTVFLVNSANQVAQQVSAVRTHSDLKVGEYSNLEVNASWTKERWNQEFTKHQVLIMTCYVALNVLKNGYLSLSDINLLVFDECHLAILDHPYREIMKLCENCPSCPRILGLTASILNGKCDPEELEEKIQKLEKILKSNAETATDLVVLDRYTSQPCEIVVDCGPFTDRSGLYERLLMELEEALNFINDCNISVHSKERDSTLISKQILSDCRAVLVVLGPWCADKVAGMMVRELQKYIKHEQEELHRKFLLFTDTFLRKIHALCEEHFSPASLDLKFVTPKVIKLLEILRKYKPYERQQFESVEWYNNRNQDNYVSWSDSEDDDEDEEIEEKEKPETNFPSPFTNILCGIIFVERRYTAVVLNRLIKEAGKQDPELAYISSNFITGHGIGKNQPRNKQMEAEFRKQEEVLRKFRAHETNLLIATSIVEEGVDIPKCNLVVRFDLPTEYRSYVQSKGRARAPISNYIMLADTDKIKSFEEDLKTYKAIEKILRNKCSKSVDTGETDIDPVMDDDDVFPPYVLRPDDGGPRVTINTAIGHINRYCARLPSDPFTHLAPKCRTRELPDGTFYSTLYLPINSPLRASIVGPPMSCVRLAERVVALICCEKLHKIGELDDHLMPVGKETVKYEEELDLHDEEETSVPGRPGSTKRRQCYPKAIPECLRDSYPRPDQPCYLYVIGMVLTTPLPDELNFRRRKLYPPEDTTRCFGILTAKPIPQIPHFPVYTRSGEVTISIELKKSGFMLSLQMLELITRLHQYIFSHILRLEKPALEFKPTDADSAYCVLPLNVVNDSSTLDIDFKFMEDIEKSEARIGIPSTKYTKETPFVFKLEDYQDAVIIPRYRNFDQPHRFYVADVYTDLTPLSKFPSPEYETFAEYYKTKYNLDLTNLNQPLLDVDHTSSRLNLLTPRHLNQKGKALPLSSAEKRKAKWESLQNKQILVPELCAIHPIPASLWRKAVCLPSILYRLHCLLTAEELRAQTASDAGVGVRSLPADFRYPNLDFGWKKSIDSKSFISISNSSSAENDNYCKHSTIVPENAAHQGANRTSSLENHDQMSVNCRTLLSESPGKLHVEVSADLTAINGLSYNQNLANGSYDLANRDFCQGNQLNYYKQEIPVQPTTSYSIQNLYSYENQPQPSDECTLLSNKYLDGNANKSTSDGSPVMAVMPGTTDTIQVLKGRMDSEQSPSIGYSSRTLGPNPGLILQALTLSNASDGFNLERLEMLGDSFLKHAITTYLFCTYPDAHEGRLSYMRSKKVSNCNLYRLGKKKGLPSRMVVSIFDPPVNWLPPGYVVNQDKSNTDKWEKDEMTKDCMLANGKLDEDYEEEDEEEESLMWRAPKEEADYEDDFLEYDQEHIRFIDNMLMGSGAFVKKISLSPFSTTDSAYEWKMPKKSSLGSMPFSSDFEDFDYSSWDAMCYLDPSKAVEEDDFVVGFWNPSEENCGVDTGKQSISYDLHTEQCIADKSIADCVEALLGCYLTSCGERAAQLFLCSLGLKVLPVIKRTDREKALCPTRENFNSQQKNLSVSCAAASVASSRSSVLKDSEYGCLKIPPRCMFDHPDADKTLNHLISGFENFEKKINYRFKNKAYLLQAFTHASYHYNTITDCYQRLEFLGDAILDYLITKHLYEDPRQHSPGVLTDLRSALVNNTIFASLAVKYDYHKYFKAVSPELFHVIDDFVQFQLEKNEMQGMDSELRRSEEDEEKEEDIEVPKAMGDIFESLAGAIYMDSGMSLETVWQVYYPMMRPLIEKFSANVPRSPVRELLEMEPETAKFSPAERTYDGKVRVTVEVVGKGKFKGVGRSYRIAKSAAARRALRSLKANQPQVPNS
Starred values were filed as active, the others as inactive.

SMILES	Dicer processing
C=CCN1C(=O)C(O)(CC(=O)c2cc(OC)ccc2OC)c2cc(Br)ccc21 (configuration not stated)	3.54*
CN1CCc2c(sc3c2C(=O)NC(/C=C\c2ccccc2)N3)C1 (configuration not stated)	1.37
C=CCSc1nccc(-c2sc3sc(Br)c(C)c3c2C)n1	0.81
O=C(CNc1cc(C(F)(F)F)cc(C(F)(F)F)c1)c1ccc(Cl)cc1	1.22
COc1ccc(C2NC(=O)c3c(sc4c3CCCC4)N2)cc1 (configuration not stated)	-1.21
Cc1cc(C)nc(SCC(=O)N2c3ccccc3CCc3ccccc32)n1	1.65
CC12CCC(=O)C=C1CCC1C2CCC2(C)C(C(=O)COC(=O)CCC(=O)O)CCC12 (configuration not stated)	-1.52
CCn1c2ccccc2c2cc(NC(=O)C(=O)NCC3CCCO3)ccc21 (configuration not stated)	1.75
CC(Oc1ccc(Cl)cc1Cl)C(=O)Oc1ccc(Cl)cc1Cl (configuration not stated)	8.25
Cc1nn(-c2ccc(Br)cc2)c2nc(-c3ccncc3)cc(C(F)(F)F)c12	5.55
NNC(=O)c1cc(C(F)(F)F)cc(C(F)(F)F)c1	0.55
NNC(=O)c1cccc(C(F)(F)F)n1	-0.58
CCCN1C(=O)C(O)(CC(=O)c2ccncc2)c2cc(Br)ccc21 (configuration not stated)	2.47
Nc1nc(N)c(S(=O)(=O)c2ccccc2)c(NC2CCCCC2)n1	0.06
CCOC(=O)c1c(S(=O)(=O)N2CCOCC2)c(C)n(-c2ccccc2)c1C	-0.31
COc1ccc(C2Nc3ccccc3NC3=C2C(=O)CC(c2ccc(OC)c(OC)c2)C3)cc1 (configuration not stated)	2.55
COc1cc2c(cc1OC)C1c3ccccc3NC(=O)CN1CC2 (configuration not stated)	-0.18
CCOC(=O)NC(=O)c1cn(CCc2ccncc2)c(=O)[nH]c1=O	1.5
CCc1oc(C(=O)O)cc1CN(CC)CC	1.6
COC(=O)CSc1nnc(-c2ccc(Br)cc2)o1	2.71
Cc1nc(N2CCN(Cc3ccc4c(c3)OCO4)CC2)[nH]c(=O)c1CCC(C)C	3.74*
COC(=O)c1c(NC(=O)c2ccccc2)csc1C	-0.1
CCOC(=O)c1cc(CC)sc1NC(=O)C(F)(F)F	-0.25
O=C(NCC1CCCO1)C(=O)Nc1ccc(Br)cc1 (configuration not stated)	0.71
CN1CC(=O)N/C1=N\C(=O)Nc1cccc(Cl)c1	-1.5
SMILES	Dicer processing
Cc1ccc(S(=O)(=O)Oc2cc3c(cc2OS(=O)(=O)c2ccc(C)cc2)C(=O)CC(C)(C)O3)cc1	0.54
CN=C(Nc1ccc(C)cc1C)SC	0.13
CCOc1ccc(N2C(=O)C3C4c5ccccc5C(C(=O)O)(c5ccccc54)C3C2=O)cc1 (configuration not stated)	1.09
Cc1ccc2ncnc(NC(CC(C)C)C(=O)O)c2c1 (configuration not stated)	-0.97
Cc1ccc(S(=O)(=O)Oc2ccc(/C=C3\NC(=O)NC3=O)cc2)cc1	-0.5
O=C(c1ccc(N2C(=O)C3CC=CCC3C2=O)cc1)c1ccc(N2C(=O)C3CC=CCC3C2=O)cc1 (configuration not stated)	-1.61
Cc1ccc(S(=O)(=O)Nc2nc3n(n2)C(c2ccccc2)C=C(c2ccccc2)N3)cc1 (configuration not stated)	-0.53
Cc1ccn2c(-c3csc(Nc4ccc(S(=O)(=O)Nc5cc(C)on5)cc4)n3)c(C)nc2c1	2.66
Cn1c(=O)c2c(nc(N/N=C/c3ccccc3)n2Cc2ccccc2)n(C)c1=O	1.18
O=C(O)CNS(=O)(=O)c1ccccc1	-4.09
C#CC1(NC(=O)NC(=O)c2ccccc2Cl)CCCCC1	-0.16
O=S(=O)(c1ccc(-c2ccccc2)cc1)N1CCSC1c1ccccc1 (configuration not stated)	3.84*
O=C(Nc1ccccc1)OC(CSc1ccccn1)CSc1ccccn1	1.95
CCC(C)Sc1n[nH]c(=S)s1 (configuration not stated)	-1.25
Cc1ccnc(SCC(=O)n2c(C)c(C)c3ccccc32)n1	3.46*
CN(C)NC(=S)Nc1cccc(Cl)c1Cl	1.12
CC1=C(C)CC2C(=O)N(c3ccc(Oc4ccc(Cl)cc4)cc3)C(=O)C2C1 (configuration not stated)	3.34*
Cn1nc(C(F)(F)F)cc1OS(=O)(=O)c1ccc(C(F)(F)F)cc1	-0.98
O=C(CN1C2=NCCCN2c2ccccc21)c1ccc(Br)cc1	4.03*
CCO/C=C1\C(=O)N(c2ccc(OC)cc2)C(=O)c2cc(OC)ccc21	0.06
CCCOC(=O)C1=C(C)Nc2nnnn2C1c1ccccc1OCC (configuration not stated)	3.43*
CCCCC(=O)Nc1sc2c(c1C(=O)OCC)CC(C)(C)OC2	-0.37
CCCCn1c(C2CC(=O)N(c3ccccc3)C2)nc2ccccc21 (configuration not stated)	-1.2
CCOc1ccc2nc(NC(=O)Nc3ccc(F)cc3)sc2c1	-1.27
CCOC(=O)CN1C(C)=Nc2ccc(Br)cc2C1c1ccccc1 (configuration not stated)	0.4
SMILES	Dicer processing
CCOC(=O)/C(C#N)=C/N(C)c1ccc(F)cc1F	-0.1
COc1ccccc1C1SCCN1S(=O)(=O)c1ccc(Cl)cc1 (configuration not stated)	1.2
O=C(NC1CCSC1=O)c1cccc(C(=O)NC2CCSC2=O)c1 (configuration not stated)	3.02*
COC(=O)c1sc(-c2ccc(Cl)cc2)cc1NC(=O)c1cccnc1Oc1ccccc1	1.9
COC(=O)c1ccc(Cn2nc(C)c([N+](=O)[O-])c2C)o1	1.11
Cc1cc(C)c(S(=O)(=O)Nc2cc(Cl)c3oc(=O)sc3c2)c(C)c1	12.4*
O=C(Nc1ccc(Cl)cc1Cl)c1cnc(NC2CCCCC2)cc1C(F)(F)F	1.05
Cc1cc(C)nc(SCCc2ccncc2)n1	3.59*
COc1cc2ccccc2cc1C(=O)Nc1nc2ccccc2s1	-0.01
CC(C)c1ccc(NC(=S)NN(C)C)cc1	2.93
CCOc1ccc(N2C(=O)CC(Sc3nc(C)c(CC)c(C)c3C#N)C2=O)cc1 (configuration not stated)	3.39*
COc1ccc(-c2n[nH]c(=S)n2-c2cccc(OC)c2)cc1	-0.83
CN(C)c1ccc(NC(=O)c2cc3sc4ccccc4c3s2)cc1	6.47*
O=C(Nc1sc2c(c1C(=O)Nc1ccccn1)CCCCC2)c1ccccc1F	-0.01
O=C(Cn1c(=O)oc2ccccc21)Nc1nnc(SCC(=O)N2CCOCC2)s1	3.2*
O=C1CSC(=O)N1c1ccc(C(F)(F)F)cc1	3.93*
CCOc1ccc(C(C)(C)C)cc1S(=O)(=O)Nc1ccc(Cl)cn1	0.56
OCCc1cn(-c2ccccc2)c2ccccc12	1.75
CC(=O)c1ccc(OC(=O)c2ccc(Cl)cc2)cc1OC(=O)c1ccc(Cl)cc1	0.89
CCC(=O)Nc1sc2c(c1C(=O)OC)C(C(=O)OC)CC2 (configuration not stated)	2.24
COc1cc(C(F)(F)F)nc2ccc(C#CCOC(=O)c3ccc(Cl)cc3)cc12	-1.15
c1csc(C2CC(C3SCCS3)CS2)c1 (configuration not stated)	-0.63
O=C(NCCc1ccccc1)c1cnn2c1NC(c1ccc(Br)cc1)CC2C(F)(F)F (configuration not stated)	-0.32
CCOC(=O)c1cn2nc(Oc3ccc(N4CCN(C(C)=O)CC4)cc3)ccc2n1	1.57
O=C(CN1CCCCC1)N1c2ccccc2CCc2ccccc21	1.29
